Screening data from PubChem BioAssay.
An excerpt weighted towards active compounds, which were near 11% of everything screened.
ALDH1A1 inh = qHTS Assay for Inhibitors of Aldehyde Dehydrogenase 1 (ALDH1A1). Potency, µM (series often up to 75.3 µM), for inactives: top-dose activity, negative = inhibition, actives largely listed as inhibitors. Aldehyde dehydrogenase 1A1 (Homo sapiens), P00352. 7.3% of 220,000 active. Purified ALDH1A1, NADH fluorescence, propionaldehyde substrate;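 also: potency is read from the fitted curve at half-maximal effect; plate controls were no enzyme wells and a reference inhibitor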
HPGD block = qHTS Assay for Inhibitors of HPGD (15-Hydroxyprostaglandin Dehydrogenase) | 15-hydroxyprostaglandin dehydrogenase [NAD(+)] (Homo sapiens), P15428 | 4.3% of 150,000 active | purified HPGD, NADH fluorescence kinetic, PGE2 substrate | Potency, µM, for the others: at the top dose activity change, negative = inhibition, most hits filed as inhibitors; also: potency is read from the fitted curve at half-maximal effect
Target sequence (P15428 whole entry, looked up): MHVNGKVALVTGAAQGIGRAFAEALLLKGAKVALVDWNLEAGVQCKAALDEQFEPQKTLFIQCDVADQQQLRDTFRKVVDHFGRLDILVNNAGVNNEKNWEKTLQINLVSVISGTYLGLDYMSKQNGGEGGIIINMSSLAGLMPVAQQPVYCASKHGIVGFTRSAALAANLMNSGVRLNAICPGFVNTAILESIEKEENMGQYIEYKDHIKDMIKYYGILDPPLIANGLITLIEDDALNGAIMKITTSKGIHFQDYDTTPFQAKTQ
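20 nM HPGD preincubated 15 min at room temperature with compound in 50 mM Tris-HCl pH 8, 0.01% Tween 20. Started with 1 mM NAD+ and 30 uM prostaglandin E2; NADH fluorescence (360/450 nm) read 5 times over 30-s intervals, last minus first.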
PNC assembly inh = High Content Assay for Compounds that inhibit the Assembly of the Perinucleolar Compartment | PC3M PTB-GFP, PNC prevalence imaging, 16 h; active compounds read low | activity change (PNC), negative = inhibition, % at 10 µM | 3.1% of 140,000 active;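 active = readout at or below -70, meaning at least 70% loss of cells showing the perinucleolar compartment, a nuclear body marking cancer cells; inconclusive = readout between -30 and a set limit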;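 also: plate controls were DMSO wells for no effect and camptothecin positive control wells for full effect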
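Read-out is percentage of cells bearing a perinucleolar compartment, from automated 20x imaging of fixed, Hoechst-stained PC3M PTB-GFP cells. Cells were seeded 4 h, then exposed 16 h to compound (23 nl of library stock) in duplicate plates.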
* hit, by the source's call; ? = inconclusive; . = no result given; [ ] = dose if it differs, or a comment. Unless noted, calls follow the shape of the dose curve; as a rule, active = well fitted inhibition curve with a large enough effect (not every such curve was filed as active); inconclusive = small, poorly fitted or top-dose-only effect, or another doubt; inactive = no such curve, though single readings can be large or run the other way. Unless noted, % is scaled to controls: 0 for no effect and ±100 for the full control effect.

SMILES | ALDH1A1 inh | HPGD block | PNC assembly inh
CC(C)Sc1nnc(CNC(=O)C23CC4CC(CC(C4)C2)C3)n1Cc1ccccc1 | -3% | -7% | -17
CCCCNc1ccc(S(=O)(=O)c2cccc([N+](=O)[O-])c2)cc1[N+](=O)[O-] | -8% | -18% | -1
Cc1cc(=O)[nH]c(SCC(=O)N2CCCc3ccccc32)n1 | -1% | -9% | -100*
COc1ccc(N=CC2=C(O)CC(C)(C)CC2=O)cc1 | 7.9µM* | -5% | -23
Cc1scc(C(=O)NNC(=S)NC(C)c2ccccc2)c1C (stereo unspecified) | ? | -11% | ?
CC(C)C(N)C(=O)O (stereo unspecified) | -7% | . | .
O=c1cc(N2CCCC2)c2ccccc2o1 | -12% | . | .
COC(=O)[C@@]1(Cc2ccccc2)[C@H]2c3cc(C(=O)N4CCCC4)n(CCc4ccccn4)c3C[C@H]2CN1C(=O)c1ccccc1 | -3% | -5% | .
O=C(/C=C/c1c(F)cccc1Cl)NCc1ccco1 | ? | 10µM* | ?
CCN(CC)S(=O)(=O)c1ccc(S(=O)(=O)Nc2ccc(C(=O)N3CCCC3)cc2)cc1 | 0.63µM* | -10% | 12
COc1ccccc1C(=O)Nc1ccc(C2=NNC(=O)CC2C)cc1 (stereo unspecified) | -7% | -15% | -114*
O=C(Cc1cn2ccsc2n1)Nc1nc2c(s1)CN(Cc1ccccc1)CC2 | 10µM* | -9% | 2
CCn1c(SCC(=O)c2cc(OC)ccc2OC)nnc1C(C)C | 28µM* | -16% | -19
Cc1ccc(-n2c(SCC(=O)OC(C)C)nnc2-c2ccncc2)cc1 | 1% | -21% | -100*
CC1CCC(C(=O)O)NC1c1cccc(N2CCOCC2)c1 (stereo unspecified) | -3%[13.5 µM] | . | .
CN(C)S(=O)(=O)Oc1cc(Cl)ccc1C(=O)Nc1ccc(F)cc1F | -11% | . | .
COCCNC(=O)CSc1nc2cc3c(cc2c(=O)n1CCCC(=O)NCCc1ccc(OC)c(OC)c1)OCO3 | -1% | . | .
O=C1CC(c2ccccc2)CC2=C1C(c1ccccn1)Nc1ccccc1N2 (stereo unspecified) | -2% | -5% | -11
CN(Cc1nc(-c2cnccn2)no1)Cc1n[nH]c2c1CCCC2 | -3% | . | .
COc1ccc(C(=O)NN/C(C)=C/C(=O)C(F)(F)C(F)(F)C(F)(F)F)cc1 | -3% | -14% | 13
CNC(=O)c1cc(Cl)c(OC)c(OC)c1 | 22µM* | ? | 1
CCCCc1nnc(NC(=O)C2CC(=O)N(c3ccc4c(c3)OCCO4)C2)s1 (stereo unspecified) | -5% | -17% | 10
C=C(C)C(=O)/C=C/c1ccc(C(F)(F)F)cc1 | 10% | -5% | .
Cc1ccc(NC2=C(CC(=O)O)C(c3ccccc3)N(c3ccc(C)cc3)C2=O)cc1 (stereo unspecified) | ? | -15% | 50
Cc1nn(CC(=O)NCc2ccc(-n3cccn3)cc2)c(C)c1[N+](=O)[O-] | 3% | -10% | 54
SMILES | ALDH1A1 inh | HPGD block | PNC assembly inh
CCOC(=O)c1c(NC(=O)c2ccc(Cl)s2)sc(C)c1C | ? | ? | 28
CCNC(=S)SCCOc1ccc(C)cc1 | 7% | -13% | 22
CN(C)c1ccc2nc3c(C(=O)O)cc(=O)c(O)c-3oc2c1 | 3%[13.5 µM] | -26% | .
C/C(=N\NC(=O)c1c(C)nc2ccccn12)c1ccco1 | -39% | . | .
O=c1[nH]c(=S)c2ncn(-c3ccccc3)c2[nH]1 | 25µM* | . | .
COc1ccc(CC(=O)OCCN(C)C)cc1 | 18% | -12% | 7
O=C(Nc1ccc(Oc2cccnc2)nc1)c1ccc(C(F)(F)F)cc1 | 10% | . | .
O=C(c1ccccc1)c1nnc(-c2ccncc2)o1 | 5% | -17% | 4
Cc1noc(C)c1C(=O)N1CCC2(CCN(Cc3cc(C(F)(F)F)cc(C(F)(F)F)c3)CC2)CC1 | 6% | -9% | .
CCN(CC)C(=O)c1ccc2c(c1[N+](=O)[O-])C(=O)c1ccccc1C2=O | 9% | ? | -82*
CC(C)(C)OC(=O)N[C@H](Cc1ccccc1)C(=O)N1CCC(C(=O)O)CC1 | 5% | -12% | -83*
Cn1nnc(NC(=S)NC(=O)c2ccc(-c3ccc(Br)cc3)o2)n1 | 7.9µM* | . | .
Cc1ccc(/C=N/Nc2nnc(Cc3ccccc3)c(=O)[nH]2)o1 | 17% | . | .
Cc1ccc(S(=O)(=O)C2(C(=O)Nc3nccs3)CC2)cc1 | -8% | -13% | 45
COc1ccc(OC)c(NS(=O)(=O)c2ccc(NC(=O)c3ccc(NS(C)(=O)=O)cc3)cc2)c1 | ? | -14% | 7
CC(=O)Nc1ccc(S(=O)(=O)NCC(=O)OCc2ccccc2)cc1 | -6% | -5% | 25
COC(=O)c1sc2nc(CSc3nc4ccc(C)cc4[nH]3)[nH]c(=O)c2c1C | 3% | -12% | 5
O=C(CN1C(=O)C2C3C=CC(C3)C2C1=O)Nc1ccc(S(=O)(=O)N2CCCCC2)cc1 (stereo unspecified) | -16% | -8% | -15
